Screens (PubChem BioAssay)
In the library only some 2.8% were active in any assay of this set; here they are far more common.
bovine MsrA act: activators of bovine methionine sulfoxide reductase A; purified bovine MsrA, absorbance read-out; activation, % at 10.6 µM; actives 0.3% (n = 360,000); AID 602163; in the data active = activation above about 7.5%;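 note: 0% = vehicle and 100% = reference activator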
MsrA inhibitor: inhibitors of bovine MsrA; purified bovine MsrA, absorbance read-out; inhibition, % at 15.5 µM; actives 0.75% (n = 360,000);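 note: 0% = vehicle wells with enzyme and 100% = reference inhibitor wells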
sPLA2-III inh: Blocks human group III sPLA2 activity; actives 0.56% (n = 370,000); inhibition, % at 12.2 µM; QFRET BODIPY PC-A2 liposome hydrolysis, fluorescence; Q9NZ20;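 active = inhibition above mean plus 3 SD of compounds lying within the high and low control bounds, cut at about 19% in these data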;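 note: 0% = median of test compound wells and 100% = no enzyme DMSO wells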
Target sequence (Q9NZ20 whole entry, looked up): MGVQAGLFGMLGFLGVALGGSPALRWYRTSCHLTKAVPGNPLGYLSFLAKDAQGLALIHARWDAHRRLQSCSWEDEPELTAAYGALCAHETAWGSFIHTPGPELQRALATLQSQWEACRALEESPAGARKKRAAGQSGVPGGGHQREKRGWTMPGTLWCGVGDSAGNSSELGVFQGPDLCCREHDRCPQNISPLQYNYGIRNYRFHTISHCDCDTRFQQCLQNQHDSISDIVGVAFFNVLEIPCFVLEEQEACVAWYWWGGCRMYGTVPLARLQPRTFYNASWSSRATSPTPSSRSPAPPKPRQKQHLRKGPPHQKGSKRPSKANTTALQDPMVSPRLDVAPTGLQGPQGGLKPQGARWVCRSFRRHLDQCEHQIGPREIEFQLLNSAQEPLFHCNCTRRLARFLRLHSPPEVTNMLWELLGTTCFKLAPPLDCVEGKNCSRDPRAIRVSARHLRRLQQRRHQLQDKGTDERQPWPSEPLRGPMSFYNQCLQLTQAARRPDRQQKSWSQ
rCAG binder: r(CAG) repeat RNA binding; actives 1.3% (n = 370,000); TO-PRO-1 dye displacement fluorescence; AID 651821; inhibition, % at 3 µM;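 active = inhibition above the plate cutoff, the mean of all test compounds on that plate plus 3 SD, cut at about 35% in these data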;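 note: 0% = DMSO alone and 100% = 100 µM mitoxantrone as full dye displacement; higher means more dye released from RNA so lower well fluorescence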
MsrA inh confirm: confirmation of bovine MsrA inhibitors; shares compounds with MsrA inhibitor; purified bovine MsrA, absorbance read-out; inhibition, % at 15.5 µM; actives 41% (n = 2,300); AID 651822;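 note: coupled to thioredoxin reductase with NADPH and selenocystamine and DMSO as substrate; 0% = vehicle only and 100% = full effect of reference inhibitor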
Starred values were filed as active, the others as inactive. Cut-off read from the data, not from the text of the source, unless noted: active = inhibition above about 4.5%; inactive = the rest.

How did C/C(=N\Nc1ccc(C(=O)O)cc1)c1ccc(Br)cc1 do in these assays?
bovine MsrA act: -4; MsrA inhibitor: 4.8*; sPLA2-III inh: -15; rCAG binder: 11; MsrA inh confirm: 6.4*

What do the screens show for `NC(N)=N/N=C/c1ccc(OS(=O)(=O)c2ccccc2)cc1`?
bovine MsrA act: -9; MsrA inhibitor: 0; sPLA2-III inh: -8; rCAG binder: 18

Results for CCOC(=O)/C(=C/C=C/c1ccccc1)NC(=O)c1ccccc1 ?
bovine MsrA act: -5; MsrA inhibitor: 5.6*; sPLA2-III inh: -2; rCAG binder: 1; MsrA inh confirm: 2

How did COC(=O)CSc1nc(SC)nc2c1sc1nc(-c3ccco3)c3c(c12)CC(C)(C)OC3 do in these assays?
bovine MsrA act: -5; MsrA inhibitor: 1; sPLA2-III inh: 7; rCAG binder: -1

How did O=C(N/N=C/c1ccco1)/C(=C/c1cccc([N+](=O)[O-])c1)NC(=O)c1ccccc1 do in these assays?
bovine MsrA act: -3; MsrA inhibitor: 5.4*; sPLA2-III inh: -2; rCAG binder: 13; MsrA inh confirm: 4

How did COc1ccccc1NC(=O)Cc1cccc2ccccc12 do in these assays?
bovine MsrA act: -3; MsrA inhibitor: -2; sPLA2-III inh: -9; rCAG binder: -2

What do the screens show for `Cc1ccc(F)cc1C(=O)N1CCCC(c2nc(-c3cccs3)no2)C1` (configuration not stated)?
sPLA2-III inh: -4; rCAG binder: 0

How did Cc1ccc(C(=O)N(CC(=O)Nc2sc(C)c(C)c2C(N)=O)C2CCCC2)cc1 do in these assays?
bovine MsrA act: -3; MsrA inhibitor: 1; sPLA2-III inh: -1; rCAG binder: 3

How did C[n+]1ccccc1/C=C/c1ccc2ncccc2c1 do in these assays?
bovine MsrA act: -4; MsrA inhibitor: 6.9*; sPLA2-III inh: 5; rCAG binder: 4; MsrA inh confirm: 6.9*

Results for CCc1cccc(C)c1NC(=O)c1cc(=O)[nH]c2ccc(S(=O)(=O)N3CCOCC3)cc12 ?
bovine MsrA act: -1; MsrA inhibitor: 17*; sPLA2-III inh: 4; rCAG binder: 2; MsrA inh confirm: 28*

How did CCN1C(=O)/C(=C/N(C)c2ccccc2)OC1=S do in these assays?
bovine MsrA act: -4; MsrA inhibitor: 2; sPLA2-III inh: 4; rCAG binder: -5

What do the screens show for `Cc1cccn2c(=O)nc(SCC(=O)N3CC(C)OC(C)C3)nc12` (configuration not stated)?
bovine MsrA act: -5; MsrA inhibitor: 5.5*; sPLA2-III inh: -1; rCAG binder: -3; MsrA inh confirm: 2

How did Cc1[nH]c(=S)sc1Cc1ccc(Cl)c(Cl)c1 do in these assays?
MsrA inhibitor: 0; sPLA2-III inh: 2; rCAG binder: 4

How did CCN1CCN(c2nc3ccccc3nc2NS(=O)(=O)c2ccc(NC(C)=O)cc2)CC1 do in these assays?
bovine MsrA act: -12; MsrA inhibitor: 4.7*; sPLA2-III inh: -8; rCAG binder: 4; MsrA inh confirm: 2

What do the screens show for `CC(NC(=O)[C@H](C)N1C(=O)N2CCc3c([nH]c4ccccc34)[C@@]2(C)C1=O)c1ccccc1` (some centres not stated)?
bovine MsrA act: -3; MsrA inhibitor: 0; sPLA2-III inh: -37; rCAG binder: -5

What do the screens show for `CC(C)(CNC(=O)c1cccc(S(=O)(=O)Nc2ccc(SC(F)F)cc2)c1)N1CCOCC1`?
bovine MsrA act: 0; MsrA inhibitor: 1; sPLA2-III inh: -9; rCAG binder: 21

What do the screens show for `Cc1sc(NC(=O)CCCC(=O)O)c(C(N)=O)c1-c1ccccc1`?
bovine MsrA act: -5; MsrA inhibitor: 0; sPLA2-III inh: 1; rCAG binder: -1

Results for COc1ccc(N(CC(=O)NCc2ccco2)S(C)(=O)=O)c(OC)c1 ?
bovine MsrA act: -3; MsrA inhibitor: 1; sPLA2-III inh: 3; rCAG binder: -2

What do the screens show for `CC(C)C(Nc1ncnc2c1oc1ccccc12)C(=O)O` (configuration not stated)?
bovine MsrA act: -3; MsrA inhibitor: 0; sPLA2-III inh: 9; rCAG binder: 2

What do the screens show for `CS(=O)(=O)N1CCN(c2ccc([N+](=O)[O-])c(NCc3cccnc3)c2)CC1`?
bovine MsrA act: -8; MsrA inhibitor: 5.6*; sPLA2-III inh: 2; rCAG binder: 1; MsrA inh confirm: 4
